Calls of active or inactive are those of the source.
Experiments:
[1] = test system: PRMT1 (protein arginine N-methyltransferase 1); test: PRMT1 binders on small-molecule microarrays, primary screen, biochemical, small-molecule microarray, 635 nm fluorescence (AID 1088); conditions: small-molecule microarray binding, higher = more signal;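 also: binding of Prmt1 protein to compounds spotted on small-molecule microarray slides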
[2] = yeast growth modulation, basal conditions, primary screen, YJM789 clinical isolate, OD600, 24 h (AID 1089);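 also: growth of clinical yeast isolate S. cerevisiae YJM 789 seeded 1000 cells per well; test concentration not given here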; conditions: S. cerevisiae YJM789 growth, higher = more signal, called active from +8 up or from −8 down
[3] = fission yeast growth modulation, primary screen, strain 972, OD600, 24 h, no modulator (AID 1090);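 also: basal condition with compound alone and no growth modifier present; test concentration not given here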; conditions: S. pombe 972 growth, higher = more signal, called active from +8 up or from −8 down
[4] = S. cerevisiae growth modulation with rapamycin, primary screen, strain BY4716, OD600, 96 h (AID 1091); conditions: higher = more signal, called active from +8 up or from −8 down; also: test concentration not given here
[5] = target: Torsin-1A-interacting protein 2 (Homo sapiens) (UniProt Q8NFQ8); test: LULL1 binders on small-molecule microarray, primary screen, cell lysate, human LULL1 lysate, 635/667 nm fluorescence (AID 1092); conditions: hLULL1 lysate binding, 635 nm fluorescence, higher = more signal;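 also: probe is lysate of COS7 cells overexpressing human LULL1; score merges per-feature 667 nm fluorescence with signal-to-noise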
Torsin-1A-interacting protein 2 (Homo sapiens), sequence (Q8NFQ8 whole entry, looked up): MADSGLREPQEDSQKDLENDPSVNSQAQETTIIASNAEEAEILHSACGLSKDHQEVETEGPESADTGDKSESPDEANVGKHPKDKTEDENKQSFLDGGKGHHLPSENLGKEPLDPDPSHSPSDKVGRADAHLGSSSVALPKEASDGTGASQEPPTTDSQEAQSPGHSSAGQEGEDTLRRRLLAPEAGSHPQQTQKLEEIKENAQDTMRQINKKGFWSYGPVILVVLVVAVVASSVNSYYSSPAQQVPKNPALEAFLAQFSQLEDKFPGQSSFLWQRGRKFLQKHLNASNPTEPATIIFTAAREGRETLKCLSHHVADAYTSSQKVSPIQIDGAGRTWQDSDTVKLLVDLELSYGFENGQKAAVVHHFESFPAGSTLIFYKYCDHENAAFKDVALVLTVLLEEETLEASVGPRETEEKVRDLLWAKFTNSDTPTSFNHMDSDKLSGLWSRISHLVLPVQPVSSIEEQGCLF

[6] = E. coli growth modulation, two-sided OD650, primary screen, E. coli filamentation project, strain DRC41, 24 h (AID 1093); conditions: OD650, 24 h, higher = more signal, called active from +8 up or from −8 down;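 also: MC1000 strain lacking acrAB efflux and sulA so SOS filamentation is blocked; test concentration not given here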
[7] = small-molecule microarray binders of probe aLefty2, primary screen, biochemical, biotinylated probe, 635/667 nm fluorescence (AID 1094); conditions: higher = more signal;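 also: score merges spot fluorescence near 667 nm with spot signal-to-noise ratio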
[8] = test system: Noggin (protein binding on small-molecule microarray); test: Noggin binders on small-molecule microarray, primary screen, biochemical, 635/667 nm fluorescence (AID 1095); conditions: 635 nm fluorescence, higher = more signal;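 also: score merges 667 nm feature fluorescence with signal to noise over triplicate slides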
[9] = target: Neurogenic locus notch homolog protein 3 (Homo sapiens) (UniProt Q9UM47); test: NOTCH3 binders on small-molecule microarray, primary screen, biochemical, 635/667 nm fluorescence (AID 1096); conditions: NOTCH3 binding, 635 nm fluorescence, higher = more signal
Neurogenic locus notch homolog protein 3 (Homo sapiens), sequence (Q9UM47 whole entry, looked up): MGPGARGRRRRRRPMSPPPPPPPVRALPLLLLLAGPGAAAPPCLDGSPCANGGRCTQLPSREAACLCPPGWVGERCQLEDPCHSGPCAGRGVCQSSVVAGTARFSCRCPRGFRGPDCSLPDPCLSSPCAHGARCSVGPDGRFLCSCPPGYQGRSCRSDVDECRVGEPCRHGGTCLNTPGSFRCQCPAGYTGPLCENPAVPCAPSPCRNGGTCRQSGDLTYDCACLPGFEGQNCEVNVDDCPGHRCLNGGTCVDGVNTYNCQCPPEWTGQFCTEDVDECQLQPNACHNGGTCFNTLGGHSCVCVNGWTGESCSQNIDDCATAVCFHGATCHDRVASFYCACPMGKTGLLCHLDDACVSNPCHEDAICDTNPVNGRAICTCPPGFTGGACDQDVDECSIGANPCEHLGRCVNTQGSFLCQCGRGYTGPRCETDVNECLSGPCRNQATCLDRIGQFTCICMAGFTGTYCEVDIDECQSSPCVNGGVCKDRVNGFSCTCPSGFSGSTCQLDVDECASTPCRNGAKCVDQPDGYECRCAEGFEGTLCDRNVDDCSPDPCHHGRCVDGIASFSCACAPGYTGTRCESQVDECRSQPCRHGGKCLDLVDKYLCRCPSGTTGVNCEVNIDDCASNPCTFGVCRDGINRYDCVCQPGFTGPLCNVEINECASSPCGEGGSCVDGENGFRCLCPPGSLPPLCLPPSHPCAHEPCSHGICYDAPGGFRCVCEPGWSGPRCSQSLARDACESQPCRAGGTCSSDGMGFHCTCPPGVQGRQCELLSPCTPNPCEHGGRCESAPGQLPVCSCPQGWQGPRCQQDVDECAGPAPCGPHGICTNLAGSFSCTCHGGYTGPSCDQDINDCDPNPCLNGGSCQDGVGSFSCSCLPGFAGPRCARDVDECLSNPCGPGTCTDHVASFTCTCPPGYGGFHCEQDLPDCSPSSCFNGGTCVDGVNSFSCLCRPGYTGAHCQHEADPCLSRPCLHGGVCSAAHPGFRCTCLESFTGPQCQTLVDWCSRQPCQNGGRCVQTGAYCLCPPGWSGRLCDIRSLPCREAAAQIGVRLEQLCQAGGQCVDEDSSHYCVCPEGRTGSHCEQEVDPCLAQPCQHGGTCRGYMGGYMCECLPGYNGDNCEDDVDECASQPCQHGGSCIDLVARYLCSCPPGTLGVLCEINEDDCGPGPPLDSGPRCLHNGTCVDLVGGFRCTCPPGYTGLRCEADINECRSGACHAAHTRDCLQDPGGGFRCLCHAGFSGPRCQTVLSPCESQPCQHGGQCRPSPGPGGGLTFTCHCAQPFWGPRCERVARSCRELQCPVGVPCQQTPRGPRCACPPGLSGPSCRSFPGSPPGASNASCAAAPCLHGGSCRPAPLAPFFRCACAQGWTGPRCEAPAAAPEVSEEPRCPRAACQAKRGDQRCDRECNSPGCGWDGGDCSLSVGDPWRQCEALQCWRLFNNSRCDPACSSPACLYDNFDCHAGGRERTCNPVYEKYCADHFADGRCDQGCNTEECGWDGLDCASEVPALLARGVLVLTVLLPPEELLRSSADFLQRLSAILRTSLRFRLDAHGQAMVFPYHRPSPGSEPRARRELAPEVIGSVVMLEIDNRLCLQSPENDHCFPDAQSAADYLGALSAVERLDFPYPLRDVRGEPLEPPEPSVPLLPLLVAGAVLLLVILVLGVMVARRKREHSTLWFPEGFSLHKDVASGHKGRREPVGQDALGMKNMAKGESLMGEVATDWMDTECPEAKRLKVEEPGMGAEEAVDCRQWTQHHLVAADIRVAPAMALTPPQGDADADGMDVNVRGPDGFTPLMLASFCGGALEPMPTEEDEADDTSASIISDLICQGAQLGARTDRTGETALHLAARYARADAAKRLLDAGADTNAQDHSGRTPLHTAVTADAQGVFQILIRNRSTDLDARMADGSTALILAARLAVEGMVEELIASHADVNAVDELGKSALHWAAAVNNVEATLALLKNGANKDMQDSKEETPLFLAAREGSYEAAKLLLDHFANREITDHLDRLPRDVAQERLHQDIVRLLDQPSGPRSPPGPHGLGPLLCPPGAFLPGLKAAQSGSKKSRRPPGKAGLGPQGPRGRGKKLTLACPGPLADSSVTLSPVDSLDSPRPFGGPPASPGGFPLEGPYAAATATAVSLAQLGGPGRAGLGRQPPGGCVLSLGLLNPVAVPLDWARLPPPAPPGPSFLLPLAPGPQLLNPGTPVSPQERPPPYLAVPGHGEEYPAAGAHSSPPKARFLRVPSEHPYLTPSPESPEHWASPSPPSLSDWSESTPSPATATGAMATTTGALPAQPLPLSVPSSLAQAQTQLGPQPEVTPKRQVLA

[10] = small-molecule microarray binders of probe aEGFR, primary screen, biochemical, biotinylated probe, 635/667 nm fluorescence (AID 1097); conditions: higher = more signal;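 also: probe is a biotinylated anti-EGFR antibody binding compounds printed on slides; score combines fluorescence near 667 nm and signal to noise of each spot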
[11] = test system: Plasmodium falciparum Sir2 (PF13_0152, Sir2A); test: pfSir2 binders on small-molecule microarrays, primary screen, biochemical, small-molecule microarray, 635 nm fluorescence (AID 1098); conditions: small-molecule microarray binding, fluorescence 635 nm; higher = more signal;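 also: score merges spot fluorescence intensity with its signal-to-noise ratio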
[12] = small-molecule microarray binders of probe aDKK1, primary screen, biochemical, biotinylated probe, 635/667 nm fluorescence (AID 1099); conditions: higher = more signal;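 also: score merges 667nm spot fluorescence with signal to noise across triplicate slides; reference of the scale not given here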
[13] = small-molecule microarray binders of probe aCHRDL2, primary screen, biochemical, biotinylated probe, 635/667 nm fluorescence (AID 1100); conditions: higher = more signal
[14] = splicing luciferase reporter signal modulators, primary screen, spliceosome inhibition project, cell-based, HEK293, splice +/- reporter (AID 1101); conditions: luminescence, 24 h, higher = more signal, called active from +8 up or from −8 down;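 also: HEK293 cells carrying a splicing-competent luciferase reporter gene; test concentration not given here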
[15] = target: Fibroblast growth factor 10 (Homo sapiens) (UniProt O15520); test: FGF10 binders on small-molecule microarrays, primary screen, biochemical, small-molecule microarray, 635 nm fluorescence (AID 1102); conditions: FGF10 binding, fluorescence 635 nm, higher = more signal
Fibroblast growth factor 10 (Homo sapiens), sequence (O15520 whole entry, looked up): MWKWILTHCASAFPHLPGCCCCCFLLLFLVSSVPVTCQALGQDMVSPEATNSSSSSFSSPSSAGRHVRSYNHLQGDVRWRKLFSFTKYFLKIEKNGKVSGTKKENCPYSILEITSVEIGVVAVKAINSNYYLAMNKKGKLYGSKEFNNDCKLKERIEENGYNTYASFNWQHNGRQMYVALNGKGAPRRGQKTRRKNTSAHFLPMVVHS

[16] = test system: glycogen synthase kinase-3 (GSK3A per assay name; protocol says GSK3B); test: GSK3 binders on small-molecule microarrays, primary screen, biochemical, small-molecule microarray, 635 nm fluorescence, GSK3A (AID 1103); conditions: small-molecule microarray binding, fluorescence 635 nm; higher = more signal; also: the record names both GSK3A and GSK3B
[17] = target: Epidermal growth factor receptor (Homo sapiens) (UniProt P00533); test: EGFR binders on small-molecule microarrays, primary screen, biochemical, small-molecule microarray, 635 nm fluorescence (AID 1104); conditions: EGFR binding, higher = more signal;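 also: score merges 667 nm emission intensity with spot signal to noise over triplicate slides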
Epidermal growth factor receptor (Homo sapiens), sequence (P00533 whole entry, looked up): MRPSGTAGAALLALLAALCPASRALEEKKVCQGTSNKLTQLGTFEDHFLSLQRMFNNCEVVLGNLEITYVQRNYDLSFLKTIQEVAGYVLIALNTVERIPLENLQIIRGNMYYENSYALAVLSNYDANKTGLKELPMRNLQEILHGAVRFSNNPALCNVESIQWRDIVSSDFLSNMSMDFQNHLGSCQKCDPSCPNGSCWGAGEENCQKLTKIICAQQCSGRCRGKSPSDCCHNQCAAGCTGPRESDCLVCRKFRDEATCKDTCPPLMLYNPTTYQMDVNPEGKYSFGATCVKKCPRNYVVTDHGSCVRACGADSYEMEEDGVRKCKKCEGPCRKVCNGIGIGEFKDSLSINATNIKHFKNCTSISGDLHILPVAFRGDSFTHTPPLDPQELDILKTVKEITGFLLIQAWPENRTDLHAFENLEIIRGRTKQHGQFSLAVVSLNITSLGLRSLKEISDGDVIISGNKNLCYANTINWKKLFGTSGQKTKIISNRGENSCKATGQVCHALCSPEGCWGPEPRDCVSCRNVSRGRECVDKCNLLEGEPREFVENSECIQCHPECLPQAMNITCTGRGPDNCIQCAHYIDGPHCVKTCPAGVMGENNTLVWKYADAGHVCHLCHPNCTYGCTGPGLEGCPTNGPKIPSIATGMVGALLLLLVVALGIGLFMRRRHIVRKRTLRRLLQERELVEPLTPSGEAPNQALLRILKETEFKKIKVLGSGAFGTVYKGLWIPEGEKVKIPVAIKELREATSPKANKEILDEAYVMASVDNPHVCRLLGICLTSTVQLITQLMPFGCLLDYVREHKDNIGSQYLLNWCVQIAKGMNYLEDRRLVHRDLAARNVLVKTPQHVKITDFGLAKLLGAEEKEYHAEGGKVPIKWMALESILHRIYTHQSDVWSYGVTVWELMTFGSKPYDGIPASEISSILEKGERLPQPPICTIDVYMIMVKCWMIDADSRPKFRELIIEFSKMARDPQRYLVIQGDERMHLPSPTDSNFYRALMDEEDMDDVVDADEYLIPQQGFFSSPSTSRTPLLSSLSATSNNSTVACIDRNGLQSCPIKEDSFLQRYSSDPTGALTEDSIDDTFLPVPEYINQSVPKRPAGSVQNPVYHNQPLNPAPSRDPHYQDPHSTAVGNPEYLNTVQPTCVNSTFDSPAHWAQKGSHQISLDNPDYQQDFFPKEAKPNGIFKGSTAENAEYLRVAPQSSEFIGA

[18] = target: Follistatin-related protein 3 (Homo sapiens) (UniProt O95633); test: FSTL3 binders on small-molecule microarrays, primary screen, biochemical, small-molecule microarray, 635 nm fluorescence (AID 1105); conditions: FSTL3 binding, higher = more signal;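 also: score merges emission near 667 nm and signal to noise per printed spot across three slides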
Follistatin-related protein 3 (Homo sapiens), sequence (O95633 whole entry, looked up): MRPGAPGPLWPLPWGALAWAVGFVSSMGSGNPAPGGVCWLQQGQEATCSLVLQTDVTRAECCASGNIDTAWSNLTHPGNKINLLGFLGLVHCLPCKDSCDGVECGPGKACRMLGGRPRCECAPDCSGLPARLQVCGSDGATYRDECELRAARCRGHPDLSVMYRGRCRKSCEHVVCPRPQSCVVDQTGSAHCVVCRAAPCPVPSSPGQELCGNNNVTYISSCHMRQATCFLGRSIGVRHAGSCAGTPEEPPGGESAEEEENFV

[19] = target: Dickkopf-related protein 1 (Homo sapiens) (UniProt O94907); test: DKK1 binders on small-molecule microarrays, primary screen, biochemical, small-molecule microarray, 635 nm fluorescence scan (AID 1106); conditions: DKK1 binding, higher = more signal;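 also: score merges emission near 667 nm with signal to noise over three replicate slides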
Dickkopf-related protein 1 (Homo sapiens), sequence (O94907 whole entry, looked up): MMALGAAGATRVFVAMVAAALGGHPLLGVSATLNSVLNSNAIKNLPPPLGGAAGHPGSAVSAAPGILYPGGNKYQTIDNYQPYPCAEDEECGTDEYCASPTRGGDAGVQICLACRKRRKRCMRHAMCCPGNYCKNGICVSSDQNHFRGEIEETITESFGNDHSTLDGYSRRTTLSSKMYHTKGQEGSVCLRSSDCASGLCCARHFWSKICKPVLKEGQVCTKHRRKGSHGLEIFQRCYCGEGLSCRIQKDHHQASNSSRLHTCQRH

[20] = test system: Inhibin beta A chain (activin A); test: INHBA (activin A) binders on microarrays, primary screen, biochemical, small-molecule microarray, 635 nm fluorescence scan (AID 1107); conditions: small-molecule microarray binding, higher = more signal;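 also: mouse activin A protein probed at 4.33 µg/mL on printed slides; score merges bound-protein fluorescence near 667 nm with spot signal-to-noise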

Compound | composite z-score [1] | z-score [2] | z-score [3] | z-score [4] | composite z-score [5] | z-score [6] | composite z-score [7] | composite z-score [8] | composite z-score [9] | composite z-score [10] | composite z-score [11] | composite z-score [12] | composite z-score [13] | z-score [14] | composite z-score [15] | composite z-score [16] | composite z-score [17] | composite z-score [18] | composite z-score [19] | composite z-score [20]
C=C(/C(=C/C[C@@H](OC(=O)c1ccncc1)c1ccc(OCCO)cc1)c1cnc2ccccc2c1)C(C)C | 1.55 | -24.8 (active) | -20.4 (active) | -4.32 (inactive) | 0.65 | 1.23 (inactive) | -0.0262 | 1.65 | 1.07 | -0.0949 | 1.2 | -0.144 | -0.216 | -2.87 (inactive) | 1.54 | 1.28 | 0.419 | 1.24 | 0.824 | 1.56
COCCCNC(=O)[C@@]1(CCS(=O)(=O)c2ccccc2)N=C(c2ccc(OCCCO)cc2)O[C@H]1c1ccccc1 | 1.38 | -0.67 (inactive) | -0.692 (inactive) | -0.757 (inactive) | 3.43 | 2.54 (inactive) | 0.888 | 0.0483 | -0.0936 | 0.592 | 1.69 | 1.45 | 1.16 | 0.409 (inactive) | 1.12 | 1.29 | -0.11 | -0.21 | 0.026 | 0.0123
COC(=O)[C@H](C)NC(=O)CCC1CC(OC(=O)NCc2cccc3ccccc23)CC2(CCCC(COC(=O)NCC3CCCCC3)O2)O1 (stereo not given in full) | 1.55 | -0.0166 (inactive) | 0.633 (inactive) | -0.825 (inactive) | 3.37 | -0.639 (inactive) | -0.114 | 0.918 | 1.06 | 0.0278 | 0.534 | -0.0762 | -0.86 | -0.397 (inactive) | 1.47 | 1.36 | 1.15 | 1.08 | 0.528 | -0.564
C#CCCCON=C1C[C@@H](O)[C@@H](O)[C@@H]2[C@@H]3C(=O)N(c4cccc(Oc5ccccc5)c4)C(=O)[C@@H]3CC[C@@H]12 | 0.678 | 0.71 (inactive) | 0.329 (inactive) | -0.426 (inactive) | 2.51 | 0.303 (inactive) | -0.0961 | 0.376 | 1.1 | 0.0675 | 0.632 | -0.178 | 0.0505 | -0.417 (inactive) | 0.985 | 0.548 | 0.213 | 0.802 | -0.0498 | -0.211
COc1ccc(OC[C@H]2Cc3c(-c4ccccc4)nc4c(c3CO2)CN(CCOc2ccccc2)CC4)cc1 | 1.53 | -0.721 (inactive) | -2.44 (inactive) | -0.42 (inactive) | 1.32 | 0.258 (inactive) | 0.0534 | 0.476 | 1.1 | 0.03 | 1.07 | 0.521 | -0.233 | -1.47 (inactive) | 0.883 | 0.94 | 0.487 | 1.03 | 0.85 | 0.726

From PubChem BioAssay
